Assay results as given in the antibiotic and cytotoxicity screens of Wong et al. (2023).
In all, about 39,000 compounds went through this assay and about 3,300 (8.5%) were called active. The list comes from a sample in which actives are over-represented; it also holds similar structures and randomly drawn compounds.

Test system: HepG2
Assay: cytotoxicity call (relative viability < 0.9)
Conditions: 10 µM

Row | SMILES | cytotoxicity call
1 | C[C@H](CO)N1C[C@H](C)[C@H](CN(C)S(=O)(=O)c2ccc(F)cc2)Oc2ncc(Br)cc2C1=O | inactive
2 | c1ccc(-c2n[nH]c3c2CCC3)cc1 | inactive
3 | C[C@@H]1CCCCO[C@H](CN(C)C(=O)Cc2ccccc2)[C@@H](C)CN([C@H](C)CO)C(=O)c2cc(NS(=O)(=O)c3ccc(F)cc3)ccc2O1 | inactive
4 | C[C@H]1CN([C@@H](C)CO)C(=O)c2cc(N(C)C)ccc2O[C@H]1CN(C)S(=O)(=O)c1ccc(Cl)cc1 | inactive
5 | O=C(N/N=C/[C@H](O)[C@@H](O)[C@@H](O)[C@H](O)C(=O)O)c1ccccn1 | inactive
6 | C[C@@H]1CCCCO[C@H](CN(C)Cc2ccc3c(c2)OCO3)[C@@H](C)CN([C@H](C)CO)C(=O)c2cc(NC(=O)Nc3ccc(F)cc3)ccc2O1 | active
7 | C[C@H]1CCCCO[C@H](CN(C)CC2CCCCC2)[C@@H](C)CN([C@@H](C)CO)C(=O)c2cc(NS(=O)(=O)c3ccc(Cl)cc3)ccc2O1 | inactive
8 | C[C@H]1CN([C@@H](C)CO)C(=O)c2cc(C#CCN(C)C)cnc2O[C@@H]1CN(C)Cc1ccc(C(=O)O)cc1 | inactive
9 | C[C@@H]1CN([C@H](C)CO)C(=O)c2cc(NS(=O)(=O)c3ccc(Cl)cc3)ccc2O[C@@H](C)CCCCO[C@@H]1CN(C)Cc1ccc(Cl)c(Cl)c1 | active
10 | C[C@H](CO)N1C[C@H](C)[C@@H](CN(C)CC2CCCCC2)Oc2ccc(NC(=O)Cc3cn(C)c4ccccc34)cc2CC1=O | inactive
11 | COc1ccc(NC(=O)N(C)C[C@@H]2Oc3c(NC(=O)c4cc(C)nn4C)cccc3C(=O)N([C@@H](C)CO)C[C@@H]2C)cc1 | inactive
12 | Nc1nc2nc[nH]c2c(=S)[nH]1 [listing 1 of 2 here] | active
13 | C[C@@H]1CN([C@@H](C)CO)C(=O)Cc2cc(NS(=O)(=O)c3ccccc3)ccc2O[C@H]1CN(C)Cc1ccc(-c2ccccc2)cc1 | inactive
14 | COc1ccc(NC(=O)N(C)C[C@H]2OCCCC[C@H](C)Oc3ccc(NS(=O)(=O)c4cccs4)cc3C(=O)N([C@@H](C)CO)C[C@@H]2C)cc1 | inactive
15 | CN(C)CCCCNC(=O)[C@@H]1C[C@@H]2C(=O)N[C@@H](CCCCN(C)C)C(=O)N2[C@@H]1c1cccc(OCCO)c1 | inactive
16 | O=C(C[C@@H]1C[C@@H]2c3cc(NC(=O)NC4CCCC4)ccc3O[C@@H]2[C@@H](CO)O1)NCc1ccc(-c2ccccc2)cc1 | inactive
17 | C[C@@H]1CN([C@H](C)CO)C(=O)c2c(c3ccccc3n2C)-c2ccccc2CO[C@H]1CN(C)S(=O)(=O)c1ccc(Cl)cc1 | inactive
18 | C[C@H]1CN([C@@H](C)CO)C(=O)CCCn2nncc2CO[C@H]1CN(C)S(=O)(=O)c1ccc(C#N)cc1 | inactive
19 | O=C(C[C@@H]1C=C[C@@H](NS(=O)(=O)c2ccccc2)[C@@H](CO)O1)NCc1ccncn1 | inactive
20 | C[C@H]1CN([C@@H](C)CO)C(=O)Cc2cc(NC(=O)Cn3cnnn3)ccc2O[C@H]1CN(C)Cc1ccc(C(=O)O)cc1 | inactive
21 | C[C@H]1CN([C@@H](C)CO)C(=O)c2cc(NC(=O)NC3CCCCC3)ccc2O[C@@H]1CN(C)Cc1ccc(C(F)(F)F)cc1 | inactive
22 | O=C(NO)c1cn(-c2cccc(C(=O)N3CCC4(CC3)C(=O)NCN4c3ccccc3)c2)nn1 | active
23 | C[C@@H]1CCCCO[C@H](CN(C)Cc2ccc3c(c2)OCO3)[C@@H](C)CN([C@@H](C)CO)C(=O)c2cc(NC(=O)C3CCCCC3)ccc2O1 | inactive

Row | SMILES | cytotoxicity call
24 | COc1ccc(NC(=O)Nc2ccc3c(c2)CC(=O)N([C@H](C)CO)C[C@@H](C)[C@@H](CN(C)Cc2ccc(C(=O)Nc4ccccc4N)cc2)O3)cc1 | active
25 | C[C@@H]1CN([C@@H](C)CO)C(=O)c2cc(NS(=O)(=O)c3ccc(F)cc3)ccc2O[C@H]1CN(C)CC1CC1 | inactive
26 | CC[C@@H](NC)C(=O)O | inactive
27 | C[C@H](CO)N1C[C@H](C)[C@@H](CN(C)C(=O)Nc2cccc3ccccc23)OCCCC[C@H](C)Oc2ccc(NC(=O)Nc3ccccc3)cc2C1=O | inactive
28 | C[C@H]1CCCCO[C@@H](CN(C)Cc2ccncc2)[C@@H](C)CN([C@@H](C)CO)C(=O)c2cc(NC(=O)Nc3ccccc3)ccc2O1 | inactive
29 | C[C@@H]1CN([C@@H](C)CO)C(=O)c2c(c3ccccc3n2C)-c2ccccc2CO[C@@H]1CN(C)C(=O)c1cc(Cl)cc(Cl)c1 | active
30 | C[C@H]1CN([C@@H](C)CO)C(=O)c2cccc(NS(=O)(=O)c3cn(C)cn3)c2O[C@H]1CN(C)C(=O)NC1CCCCC1 | inactive
31 | C[C@@H]1CN([C@@H](C)CO)C(=O)c2cccc(NC(=O)Nc3ccccc3)c2O[C@H]1CN(C)Cc1ccc(C(=O)Nc2ccccc2N)cc1 | inactive
32 | COc1ccc(CN(C)C[C@H]2OCCCC[C@H](C)Oc3ccc(NC(=O)Nc4ccc(C(F)(F)F)cc4)cc3C(=O)N([C@@H](C)CO)C[C@@H]2C)cc1 | active
33 | C[C@H]1CN([C@@H](C)CO)C(=O)c2cccc(NC(=O)c3ccncc3)c2O[C@@H]1CN(C)Cc1ccc(C(=O)O)cc1 | inactive
34 | C[C@@H]1CCCCO[C@H](CN(C)C(=O)C2CCCCC2)[C@@H](C)CN([C@H](C)CO)C(=O)c2cc(NC(=O)c3ccncc3)ccc2O1 | inactive
35 | C=CCN(C#N)c1nc(N(C)C)nc(N(C)C)n1 | inactive
36 | C[C@@H]1CN([C@H](C)CO)C(=O)c2cc(NS(=O)(=O)c3ccc(F)cc3)ccc2O[C@H]1CN(C)Cc1ccc(Oc2ccccc2)cc1 | inactive
37 | C[C@H]1CN([C@@H](C)CO)C(=O)c2cccc(NC(=O)Nc3ccc4c(c3)OCO4)c2O[C@@H]1CN(C)Cc1ccc(C(F)(F)F)cc1 | inactive
38 | C[C@H](O)C#Cc1ccc2c(c1)O[C@@H](CN(C)C(=O)c1ccncc1)[C@@H](C)CN([C@@H](C)CO)S2(=O)=O | inactive
39 | C[C@H]1CN([C@@H](C)CO)C(=O)c2cc(NS(=O)(=O)c3ccc(F)cc3)ccc2O[C@@H]1CN(C)Cc1ccc(Oc2ccccc2)cc1 | inactive
40 | Clc1ccc(-c2onc3cc(-c4ccccc4)ccc23)cc1 | active
41 | C[C@@H]1CN([C@@H](C)CO)C(=O)c2cc(NS(=O)(=O)c3ccccc3)ccc2O[C@@H](C)CCCCO[C@H]1CN(C)C(=O)c1ccccc1 | inactive
42 | C[C@H]1CN([C@@H](C)CO)C(=O)c2cc(NS(=O)(=O)c3ccccc3)ccc2O[C@@H]1CN(C)CC1CC1 | inactive
43 | CC(C)N1C[C@H](CN(C)Cc2ccc(Oc3ccccc3)cc2)Oc2c(NC(=O)c3ccncc3)cccc2C1=O | inactive
44 | Nc1nc2nc[nH]c2c(=S)[nH]1 [listing 2 of 2 here] | inactive
45 | CC(=O)NCCCC[C@@H]1NC(=O)[C@@H]2C[C@H](C(=O)NCCCCCCN(C)C)[C@H](c3ccc(O)cc3)N2C1=O | inactive
46 | COc1ccc(S(=O)(=O)N(C)C[C@@H]2OCCCC[C@H](C)Oc3ccc(NC(=O)NC4CCCCC4)cc3C(=O)N([C@H](C)CO)C[C@@H]2C)cc1 | inactive
